# Measurements published in PubChem BioAssay AID1721 (National Center for Advancing Translational Sciences (NCATS), 2009).
# In all, about 290,000 compounds went through this assay and about 1,100 (0.38%) were called active. Entries that show only a call come without a potency. This excerpt belongs to a sample that is enriched for actives. Unmarked numbers belong to inactive results. Calls come from the whole dose curve; as a rule, active = well fitted inhibition curve with a large enough effect; inconclusive = small, poorly fitted or top-dose-only effect, or another doubt; inactive = no such curve, though single readings can be large or run the other way.
# Target: Pyruvate kinase (Leishmania mexicana) (UniProt Q27686)
# Sequence (Q27686 whole entry, looked up): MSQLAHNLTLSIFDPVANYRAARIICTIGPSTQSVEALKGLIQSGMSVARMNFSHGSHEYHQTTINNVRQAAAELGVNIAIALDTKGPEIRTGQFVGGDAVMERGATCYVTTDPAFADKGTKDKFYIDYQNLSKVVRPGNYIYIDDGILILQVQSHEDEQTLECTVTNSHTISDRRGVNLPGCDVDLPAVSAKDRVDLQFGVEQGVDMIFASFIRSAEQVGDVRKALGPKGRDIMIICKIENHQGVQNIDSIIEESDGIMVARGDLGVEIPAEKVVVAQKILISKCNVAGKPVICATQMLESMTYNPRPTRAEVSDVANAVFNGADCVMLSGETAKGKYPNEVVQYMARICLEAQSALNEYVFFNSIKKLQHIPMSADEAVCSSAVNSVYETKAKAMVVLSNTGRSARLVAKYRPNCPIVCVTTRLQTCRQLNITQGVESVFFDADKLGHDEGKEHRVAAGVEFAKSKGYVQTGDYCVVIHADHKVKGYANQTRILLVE
# Experiment: qHTS Assay for Inhibitors of Leishmania Mexicana Pyruvate Kinase (LmPK)
# Conditions: purified LmPK, Kinase-Glo ATP luminescence, 1 h; series mostly up to 57.5 µM
# Text: NIH Chemical Genomics Center [NCGC] Malcolm Walkinshaw, Hugh Morgan, Linda Gilmore University of Edinburgh, UK MLPCN Grant: 1 R03 MH085697-01 NCGC Assay Overview: Pyruvate kinase (L. Mexicana) (LmPK) enzyme was supplied as a highly purified (>95% pure) sulphate-free preparation from University of Edinburgh, UK and assayed for its ability to generate ATP from ADP using phosphoenolpyruvate (PEP) as a substrate. ATP generation was detected in a coupled reaction by luciferase-mediated luminescence, an ATP-dependent process. […] The enzyme was assayed at an intermediate level of activity to screen for both inhibitors and activators.
# NCGC Assay Protocol Summary: Three uL of enzyme mix (kept on ice) in assay buffer (50 mM Imidazole pH7.2, 50 mM KCl, 7 mM MgCl2, 0.01% Tween 20, 0.05% BSA) containing PEP (0.5 mM final concentration) and LmPK (0.1 nM final concentration) was dispensed into white solid bottom 1,536 well microtiter plates. 23 nL of compound were delivered by a pin tool and 1 uL of ADP mix in assay buffer (r.t; 0.1 mM final ADP concentration) was added. Plates were incubated at room temperature for 1 hour. Two uL of detection mix (Kinase-Glo, Promega; at 4 degree Celsius protected from light) was added and luminescence read by a ViewLux (Perkin Elmer) at 1 second exposure/plate. Data were normalized to the uninhibited and AC100 inhibition (no enzyme). To monitor activation, the first column contained a five-fold concentration of LmPK (0.5 nM).
# Potency is the fitted concentration of half-maximal effect.
Compound,Potency,"activity change, negative = inhibition"
C[C@H]1Cc2c(COc3ccccc3)nc3c(c2CO1)CN(C(=O)NCc1ccco1)CC3,,4.14% [at 11.5 µM]
Clc1ccc(-c2ncc3ccccn23)c(Cl)c1,inactive,
COC(=O)c1ccc(C23CC4(C2)[C@H](CN(Cc2cccnc2)[C@@H]4c2ccccc2)C3c2ccc(Cl)nc2)cc1 (some centres not stated),inactive,
C(=N\N1CCN(c2ccccn2)CC1)/C1=C(N2CCOCC2)C(=C/c2ccccc2)/CC1,inactive,
N/C(=N\OC(=O)c1ccc([N+](=O)[O-])cc1)c1ccccn1,5.01 µM (active),
CCCS(=O)(=O)N1CCN=C1SCc1cccc(F)c1,inactive,
COc1ccc(NS(=O)(=O)c2ccc3oc(SCC(N)=O)nc3c2)cc1,inactive,
COc1ccc(-n2c(-c3ccc(OC)c(OC)c3)n[nH]c2=S)cc1,20 µM (active),
Cc1nc2cc3c(cc2s1)OCO3,inactive,
COc1ccc(OC)c(-n2c(-c3ccn[nH]3)n[nH]c2=S)c1,20 µM (active),
CC(=O)NC1=NN(C(C)=O)C(C)(c2ccc(Cl)s2)S1 (configuration not stated),inactive,
CCn1c(CSCc2c(Cl)cccc2Cl)n[nH]c1=S,15.8 µM (active),
N/C(=N\OC(=O)c1cc(-c2ccccc2)nc2ccccc12)c1ccncc1,inactive,
COC(=O)C(C(=O)OC)C1c2ccccc2C=C(C2CC2)N1C(=O)OC (configuration not stated),,-6.03% [at 11.5 µM]
CCCCNC(=O)N(O)C1N(/N=C/c2ccccc2O)C(=S)SC1(C)C (configuration not stated),inactive,
Cc1ccc(-n2c(-c3ccc(Cl)cc3)n[nH]c2=S)cc1,14.1 µM (active),
O=C(Nc1cccc(-c2nc3ccccc3[nH]2)c1)c1ccc(C(=O)Nc2cccc(-c3nc4ccccc4[nH]3)c2)cc1,inactive,
Oc1ccc2ccccc2c1N=Nc1nccs1,inactive,
CCCCCCCC1=Cc2ccc(F)cc2C(C(C(=O)OC)C(=O)OC)N1C(=O)OC (configuration not stated),,-1.7% [at 11.5 µM]
COc1cccc(NC(=O)[C@H](Cc2c[nH]c3ccccc23)NC(=O)[C@@H]2Cc3ccccc3CN2)c1,inactive,
Cc1cc(C(=O)N/N=C/c2ccc(O)c([N+](=O)[O-])c2)c(C)n1-c1ccc(F)cc1,inactive,
CSCCC(NS(=O)(=O)c1ccccc1F)C(=O)N1CC=C(c2ccccc2)CC1 (configuration not stated),inactive,
COc1ccc(C2=NOC3(CC(=O)N(c4ccc(C)cc4)C3=O)C2)cc1 (configuration not stated),inactive,
COc1ccc(Cc2nc(-c3ccccn3)no2)cc1OC,inactive,
CSc1cccc(NC(=S)N(C(C)C)C(C)c2ccccn2)c1 (configuration not stated),inactive,
CC(=O)Oc1cccc(C(=O)Nc2ccccc2NC(=O)c2cccc(OC(C)=O)c2)c1,inactive,
O=C(CN1C(=O)c2ccccc2C1=O)NCc1ccc(C(=O)O)cc1,inactive,
